Source: PubChem BioAssay (NCI)
About 83,000 compounds went through this panel and 20% of them were active in at least one assay; those are over-represented in the sample as a whole.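 Testing used 96-well plates and a 48-hour single-concentration exposure. Example: -40 means 40% of the starting cells died.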 The source made the active and inactive calls. How the source made its calls: active means growth percent below 10; inactive means the rest.

Test system: NCI-H23 lung
Experiment: NCI-60 one-dose screen, 48 h (100 = growth as untreated, 0 = no growth, -100 = all killed)
Details: 10 µM

| SMILES | growth |
| --- | --- |
| Cc1ccc(N)cc1[N+](=O)[O-] | 97.1% (inactive) |
| CC(C)COC(=O)COC(=O)OCCOCCOC(=O)OCC(=O)OCC(C)C | 100% (inactive) |
| Nc1ccc(N)c([N+](=O)[O-])c1 | 103% (inactive) |
| CC1(c2ccccc2)NC(=O)NC1=O (centres undefined) | 116% (inactive) |
| O=[N+]([O-])c1ccc(CO)cc1 | 104% (inactive) |
| O=c1cc(-c2ccccc2)[nH]c2c1CCCC2 | 32.1% (inactive) |
| C=C1CC/C=C(\C)C(=O)C[C@@H]2[C@@H]1CC2(C)C | 107% (inactive) |
| Brc1cnc2ccccc2c1 | 103% (inactive) |
| C=CCNc1nnc(C)s1 | 98.1% (inactive) |
| COc1ccc(/C(C#N)=C2C=C/C(=N/O)c3ccccc3\2)cc1 | 27.7% (inactive) |
| Cc1cc(C)c(CC(=O)O)c(C)c1 | 100% (inactive) |
| Cc1ccc(O)c(C(=O)c2ccccc2)c1 | 98.4% (inactive) |
| COc1ccc(C(O)c2ccccc2)cc1 (centres undefined) | 97.6% (inactive) |
| CCOC(=O)c1cc(/C=C/c2ccc(Cl)cc2Cl)on1 | 47.4% (inactive) |
| CC(=O)c1ccc(C)c(N)c1 | 81.5% (inactive) |
| NC(=S)CN1CCOCC1 | 106% (inactive) |
| CNC(=S)NC(C)(C)C | 104% (inactive) |
| CC(=O)Nc1c(C)cc(C)cc1C | 101% (inactive) |
| O=C(Nc1cc(-c2ccccc2)[nH]n1)c1ccc(Cl)cc1 | 87.8% (inactive) |
| O=C(OCC(O)C1OC(c2ccccc2)OC(COC(=O)c2ccccc2)C1O)c1ccccc1 (centres undefined) | 111% (inactive) |

| SMILES | growth |
| --- | --- |
| O=C(NC1CCCCC1)OCc1c(COC(=O)NC2CCCCC2)c(-c2ccc(Cl)c(Cl)c2)n2c1CCC2 | 22.7% (inactive) |
| CC(C)=C(NC(=O)c1ccccc1)C(=O)O | 107% (inactive) |
| Nc1ccc(N=Nc2ccc(S(=O)(=O)O)cc2)c2ccccc12 | 86.2% (inactive) |
| CCCCOC(OCCCC)c1ccccc1 | 95% (inactive) |
| CN(C)c1ccc(C(c2ccc(O)cc2)c2ccc(N(C)C)cc2)cc1 | 104% (inactive) |
| CN(C)c1ccc(CNC(C(=O)c2ccccc2)c2ccccc2)cc1 (centres undefined) | 98.5% (inactive) |
| CC(=O)OCC1CCCO1 (centres undefined) | 106% (inactive) |
| Cc1cc(C(O)(c2ccc(Nc3ccccc3)cc2)c2ccc(Nc3ccc(S(=O)(=O)O)cc3)cc2)ccc1N (centres undefined) | 8.07% (active) |
| CN(C)Cc1cc(C(C)(C)CC(C)(C)C)ccc1O | 91% (inactive) |
| Oc1ccc(Cc2ccccc2)c2cccnc12 | 7.91% (active) |
| C=CC[N+](C)(C)C | 103% (inactive) |
| COc1ccccc1C1OC2=Nc3cc(C)c(C)cc3NC2C1=O (centres undefined) | 79% (inactive) |
| CC(C(=O)O)(C1CCCCC1)C1(O)CCCCC1 (centres undefined) | 103% (inactive) |
| O=C1C[C@H](c2ccccc2)[C@H](c2ccccc2)C1 | 102% (inactive) |
| CN1C(=O)CN2CCc3ccccc3C2c2cc(Cl)ccc21 (centres undefined) | 87.1% (inactive) |
| C1CNC(C2=NCCN2)=N1 | 106% (inactive) |
| O=c1[nH]c(O)c(/C=C2/C=Nc3ccccc32)[nH]1 | 101% (inactive) |
| COc1cccc(Sc2ccc([N+](=O)[O-])c3no[n+]([O-])c23)c1 | 68.8% (inactive) |
| NC(=O)c1ccc(N=C(N)N=C(N)N)cc1 | 102% (inactive) |
